This is a sample that favours compounds with a hit; in the whole collection about 1.8% have one here.
MEP2 TOR yeast: modulators of TOR pathway MEP2-GFP in S. cerevisiae; GFP response vs DMSO, % at 10 µM; S. cerevisiae MEP2-GFP strain, flow cytometry GFP, 3 h; 100% = DMSO control level; hit rate 0.51% among 330,000; AID 2016;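 active = GFP response versus DMSO above a set limit, roughly screen mean plus 3 SD, cut at about 180% in these data; inconclusive = fewer than 70 cells counted for a yeast strain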;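 also: median GFP fluorescence of the barcode-gated MEP2-GFP cells per well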
RPL19A TOR yeast: alters RPL19A-GFP fluorescence in TOR pathway yeast screen; S. cerevisiae RPL19A-GFP strain, flow cytometry, 3 h; stronger effect = lower value; percent response vs DMSO, % at 10 µM; hit rate 0.3% among 330,000; AID 2025;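 active = percent response vs DMSO below 50%; inconclusive = fewer than 70 events counted for the yeast strain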;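 also: median channel GFP fluorescence of the barcoded RPL19A-GFP strain; ratio of sample median GFP to plate DMSO average so 100% = DMSO; lower means less RPL19A-GFP as with rapamycin TOR inhibition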
Myeloid diff 2: promotes myeloid progenitor differentiation. ER-HoxA9 myeloid progenitors, lysozyme-GFP differentiation, flow cytometry. calls only at 10 µM. hit rate 1% among 360,000;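 active = normalized GFP-positive differentiation at or above the plate's own cutoff, the solvent-only control mean plus 3 SD; inconclusive = no clear call, values can overlap the other calls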;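 also: cells exposed to compound for four days before flow analysis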
AGP1-GFP MLPCN: alters AGP1-GFP fluorescence in TOR pathway yeast screen; S. cerevisiae AGP1-GFP multiplex flow cytometry, 3 h; GFP as percent of DMSO wells; GFP response vs DMSO, % at 10 µM; hit rate 0.02% among 320,000;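 active = GFP response relative to DMSO above a set limit, near screen average plus 3 SD, cut at about 150% in these data; inconclusive = fewer than 70 cells counted for the yeast strain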;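 also: median GFP channel fluorescence of the gated AGP1 strain per well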
CIT2 TOR yeast: modulators of TOR pathway CIT2-GFP in S. cerevisiae. S. cerevisiae CIT2-GFP strain, flow cytometry, 3 h; 100 means same as DMSO wells. GFP response vs DMSO, % at 10 µM. hit rate 0.065% among 320,000;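 active = GFP response relative to DMSO above a set limit, near the screen mean plus 3 SD, cut at about 150% in these data; inconclusive = Fewer than 70 cells measured for a yeast strain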;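 also: ratio of well median GFP fluorescence to mean of DMSO wells on the plate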
LAP4-GFP MLPCN: alters LAP4-GFP fluorescence in TOR pathway yeast screen; S. cerevisiae LAP4-GFP multiplex, flow cytometry GFP, 3 h; median GFP as percent of DMSO wells; GFP response vs DMSO, % at 10 µM; hit rate 0.34% among 320,000;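 active = GFP response vs DMSO above a set limit, about the screen mean plus 3 SD, cut at about 150% in these data; inconclusive = under 70 cell events counted for the yeast strain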
Starred values were filed as active, the others as inactive; i = inactive; ? = inconclusive; · = no result given; + = active, no number; ! = not confirmed by another sample; [ ] = dose if it differs, or a comment.

SMILES | MEP2 TOR yeast | RPL19A TOR yeast | Myeloid diff 2 | AGP1-GFP MLPCN | CIT2 TOR yeast | LAP4-GFP MLPCN
O=C1/C(=C/c2ccc(N3CCOCC3)o2)SC(=Nc2ccccc2)N1CCc1c[nH]c2ccccc12 | 104.3 | 100.3 | + | 102.1 | 112.5 | 108.4
CCN1CCN(S(=O)(=O)c2ccc(Cl)c(C(=O)N(C)C3CCCCC3)c2)CC1 | · | · | i | · | · | ·
O=C(CNC(=O)c1ccccc1F)NCCOc1ccccc1Cl | 110.2 | 111.3 | i | 97.6 | 101.2 | 90.5
CCOC(=O)C1=C(O)C(=O)C(C(=O)OCC)C1 (configuration not stated) | · | · | i | · | · | ·
N=c1c(C(=O)NC2CCCC2)cc2c(=O)n3ccccc3nc2n1CCN1CCOCC1 | 216.1*[may fluoresce violet] | 37.0*[may fluoresce violet] | i | ? | ? | 79.5
O=C1C=C(NCc2ccccc2)c2ccccc2C1=O | · | · | + | · | · | ·
N#Cc1ccc(OCC(=O)NN2Cc3ccccc3C2=N)cc1 | 119.8 | 114.5 | i | 100.8 | 95.0 | 98.5
CNc1nc(Oc2ccc3sc(C)nc3c2)c2sccc2n1 | · | · | i | · | · | ·
Cc1ccc(S(=O)(=O)Nc2ccc(N3CCN(C)CC3)nc2)cc1 | 98.6 | 101.5 | + | 105.0 | 107.1 | 94.6
Cc1cc(C=C2C(=O)c3ccccc3C2=O)c(C)n1-c1cccc(C(=O)O)c1 | 214.3* | 104.2 | i | 82.5 | 106.0 | 122.7
Cc1ccc(CN(CC(=O)NCc2ccc3c(c2)OCO3)C(=O)c2csnn2)cc1 | 83.2 | 93.8 | + | 98.2 | 94.1 | 93.4
CCN(Cc1ccccc1)S(=O)(=O)c1ccc(C(=O)Nc2nnc(C)o2)cc1 | 104.2 | 94.1 | i | 100.9 | 92.3 | 187.7*
CCN1CCN(c2ccc(S(=O)(=O)N3CCCCC3)cc2NC(=O)/C=C/c2cccc(OC)c2OC)CC1 | 97.7 | 99.0 | + | 86.4 | 92.7 | 78.8
COc1ccc(C2C=C(c3ccccc3)Nc3nc(CCCO)nn32)cc1 (configuration not stated) | 576.0*[may fluoresce violet] | 44.5*[may fluoresce violet] | · | ? | ? | 91.7
Cc1ccc(S(=O)(=O)NCCN2CCOCC2)cc1 | 99.5 | 98.7 | i | 99.3 | 102.3 | 87.0
N=c1c(C(=O)NC2CCCC2)cc2c(=O)n3ccccc3nc2n1Cc1ccccc1 | 110.2 | 105.5 | i | 101.1 | 101.7 | 101.0
O=C(CCCc1nc(-c2ccc(Cl)cc2)no1)N1CCOCC1 | 305.3*[may fluoresce violet] | 16.9*[may fluoresce violet] | i | ? | ? | 105.5
Cc1nc2c3cc(F)ccc3n(Cc3ccc(F)cc3)c2s1 | 99.2 | 104.0 | + | 94.4 | 99.2 | 89.9
CC(=O)Nc1cc(-c2cccc(C(=O)NCCN(C)C)c2)cn2c(-c3ccccc3)cnc12 | · | · | i | · | · | ·
COc1ccc(S(=O)(=O)N[C@H](C(=O)N2CC[C@@]3(O)CCCC[C@H]3C2)c2ccccc2)cc1 | 100.8 | 100.7 | i | 102.5 | 95.9 | 98.8
O=C(NCc1ccc(F)cc1)c1cccc2c1C(=O)c1ccc(N3CCC(N4CCCCC4)CC3)cc1S2(=O)=O | · | · | + | · | · | ·
O=C1c2ccccc2C(=O)N1CC(O)COc1ccc(Cl)cc1 (configuration not stated) | 101.5 | 96.0 | i | 100.5 | 94.1 | 108.5
CC(Oc1cccc(Cl)c1)C(=O)Nc1ccc(S(=O)(=O)N(C)C2CCN(C)CC2)cc1 (configuration not stated) | 92.1 | 96.4 | + | 98.4 | 87.1 | 93.8
CCOc1ccc(OCC)c(NC(=O)c2ccc(CNc3c(N4CCOCC4)c(=O)c3=O)cc2)c1 | 101.9 | 104.7 | i | 110.0 | 104.1 | 102.1
Cc1ccc(SCCCn2cncn2)cc1 | 319.8*[may fluoresce violet] | 45.4*[may fluoresce violet] | i | 20.8 | ? | 86.5
SMILES | MEP2 TOR yeast | RPL19A TOR yeast | Myeloid diff 2 | AGP1-GFP MLPCN | CIT2 TOR yeast | LAP4-GFP MLPCN
Cc1ccc2nc(Br)c3c(c2c1)OC(CBr)C3 (configuration not stated) | 107.2 | 103.9 | i | 94.0 | 95.5 | 90.2
Cc1cc(C2C(C#N)=C(N)OC3=C2C(=O)CC(C)(C)C3)c(C)s1 (configuration not stated) | 97.2 | 96.0 | i | 96.0 | 94.2 | 95.8
CCOC(=O)C1(CC)NC(c2ccco2)C2C(=O)N(c3ccc(C)cc3)C(=O)C21 (configuration not stated) | 97.1 | 97.8 | i | 99.3 | 94.4 | 91.8
CCN(CC)c1ccc(/C=C/c2nc3ccccc3s2)cc1 | 206.0* | 110.8 | · | 102.2 | 148.8 | 145.3
CCOc1cc2c(C#N)c(N3CCOCC3)nc(N)c2c(N)n1 | 100.4 | 92.8 | i | · | 97.0 | 93.3
CCN1CCCC1CNCc1cc(OC)c(OC)c(OC)c1 (configuration not stated) | 106.1 | 101.8 | i | 106.3 | 107.8 | 108.9
O=c1c2ccccc2n(CC(O)CN2CCOCC2)c2ccccc12 (configuration not stated) | ? | 36.3*[may fluoresce violet] | i | ? | ? | 57.9
CCOc1cc(/C=N/NC(=O)c2ccc(N(C)S(=O)(=O)c3ccccc3)cc2)ccc1OC | 515.3*[may fluoresce violet] | 65.1 | i | 20.1 | ? | 89.3
O=C(COC(=O)c1ccc2ccccc2n1)Nc1ncc(C(F)(F)F)cc1Cl | 275.5*[may fluoresce violet] | 37.8*[may fluoresce violet] | i | ? | ? | 91.8
CCN(CC)c1ccc(/C=c2\sc3nc4ccccc4n3c2=O)c(O)c1 | · | · | + | · | · | ·
COc1ccc(OCC(O)CN2C(=O)c3ccccc3C2=O)cc1 (configuration not stated) | 99.7 | 96.5 | + | 97.1 | 97.2 | 106.2
O=C(c1ccccc1Cl)N1CCN(c2ncccn2)CC1 | 103.4 | 98.2 | i | 100.7 | 99.3 | 105.8
Cc1cc(C)cc(Oc2nc3ccccn3c(=O)c2/C=C(\C#N)C(=O)NC2CCS(=O)(=O)C2)c1 (configuration not stated) | 627.5*[may fluoresce violet] | 52.3 | i | ? | ? | 95.4
Cn1cc(S(=O)(=O)NC[C@H]2O[C@@H](n3cnc4c(N)ncnc43)[C@H](O)[C@@H]2O)cn1 | · | · | + | · | · | ·
N#C/C(=C\c1c(N2CCN(c3ccccc3)CC2)nc2ccccn2c1=O)C(N)=O | 259.6* | 41.3* | i | 74.2 | 88.5 | 99.4
O=C(NC(=S)Nc1ccc(N2CCOCC2)c(Cl)c1)C(c1ccccc1)c1ccccc1 | 98.0 | 99.0 | i | 106.6 | 98.0 | 98.8
O=[N+]([O-])c1ccccc1NS(=O)(=O)c1ccccc1 | · | · | i | · | · | ·
Cc1ccc(S(=O)(=O)NCCC(=O)NCc2cccnc2)cc1 | 96.7 | 99.6 | i | 98.8 | 96.9 | 103.9
Cc1coc2cc3oc(=O)c(CCC(=O)NCCN4CCOCC4)c(C)c3cc12 | 105.7 | 100.7 | i | 102.0 | 99.5 | 110.6
Cc1cnc(C(=O)OCC(=O)C23CC4CC(CC(C4)C2)C3)cn1 | 99.4 | 94.0 | + | 94.0 | 94.2 | 92.1
CCOc1ccc(NC(=O)CN(C)C(=O)c2c(C)nn(-c3ccc(F)cc3)c2Cl)cc1OCC | 100.7 | 101.6 | i | 111.3 | 95.1 | 114.7
